# Laboratory results taken from PubChem BioAssay (NCATS).
# Values without a mark were called inactive. For part of these data: Measured potencies and affinities stand elsewhere. The source made the active and inactive calls. How the calls were made is not given here.
# Experiments:
# [1] = Ebola virus entry assay, green fluorescence channel
# [2] = Ebola virus entry assay, blue channel fluorescence
# [3] = Ebola virus entry assay, ratio channel
# [4] = Ebola virus entry assay, green channel fluorescence
# [5] = Ebola virus entry assay, reporter ratio channel; Channel type: primary
# [6] = Ebola virus entry assay, blue channel (ratio component)
# Wherever efficacy is given: 0% is about no effect.
Compound,efficacy [1] [%],outcome [2],outcome [3],outcome [4],outcome [5],outcome [6],AC50 [5],AC50 [3]
CC(=O)Oc1ccc(C2(c3ccc(OC(C)=O)cc3)Oc3ccccc3NC2=O)cc1,-26.7,inactive,inactive,inactive,inactive,inactive,–,–
O=C1c2cccc(O)c2C(=O)c2c(O)cccc21,-10.2,inactive,inactive,inactive,inactive,inactive,–,–
CCCCCCc1ccc(O)cc1O,-21,inactive,inactive,inactive,–,inactive,39.8 µM (active),–
OCC(CO)N[C@H]1C[C@](O)(CO)[C@@H](O)[C@H](O)[C@H]1O,-14.7,inactive,inactive,inactive,inactive,inactive,–,–
CN1C(=O)CC(c2ccccc2)C1=O (configuration not stated),12.2,inactive,inactive,inactive,inactive,inactive,–,–
NS(=O)(=O)c1cc2c(cc1Cl)CN(C1CCCCC1)C2=O,30.3,inactive,inactive,inactive,inactive,inactive,–,–
CC(C)=CCC/C(C)=C/CC/C(C)=C/C(=O)OCC(=O)[C@@]1(O)CC[C@H]2[C@@H]3CCC4=CC(=O)C=C[C@]4(C)[C@H]3[C@@H](O)C[C@@]21C,14.4,inactive,inactive,inactive,inactive,inactive,–,–
CC1(C)OC(=O)Nc2ccc(Br)cc21,-21.5,inactive,inactive,inactive,inactive,inactive,–,–
CN(C)C(=O)Oc1cccc([N+](C)(C)C)c1,-10.1,inactive,inactive,inactive,inactive,inactive,–,–
C[C@H]1NCc2cc(-c3ccc4c(=O)c(C(=O)O)cn(C5CC5)c4c3OC(F)F)ccc21,-19.7,inactive,inactive,inactive,inactive,inactive,–,–
COc1cc(OC)cc(OC)c1,-13.9,inactive,inactive,inactive,inactive,inactive,–,–
CNc1c2c(nn1C)CCCC2,-13.1,inactive,inactive,inactive,inactive,inactive,–,–
CNC(=O)CN(CCN(CCN(CC(=O)[O-])CC(=O)NC)CC(=O)[O-])CC(=O)[O-].O.[Gd+3],-24.9,inactive,inactive,inactive,inactive,inactive,–,–
CNC(=O)c1cnn(-c2nc(N)c3ncn([C@@H]4O[C@H](CO)[C@@H](O)[C@H]4O)c3n2)c1,20.7,inactive,inactive,inactive,inactive,inactive,–,–
O=C1O[C@H]([C@@H](O)CO)C(O)=C1O,-34.4,inactive,inactive,inactive,inactive,inactive,–,–
CC(=O)Oc1ccc(C(=C2CCCCC2)c2ccc(OC(C)=O)cc2)cc1,-12.6,inactive,inactive,inactive,inactive,inactive,–,–
CC1CC(=O)NN=C1c1ccc(NCC(C)(C)NCC(O)COc2cc(Cl)ccc2C#N)cc1 (configuration not stated),42.4,inactive,inactive,inactive,inactive,inactive,–,–
O=C(O)CNC(=O)c1ccccc1I,-12.8,inactive,inactive,inactive,inactive,inactive,–,–
C[C@@]12CCC[C@H]1[C@@H]1CC[C@H]3C[C@@H](O)CC[C@]3(C)[C@H]1CC2,-12.6,inactive,inactive,inactive,inactive,inactive,–,–

Compound,efficacy [1] [%],outcome [2],outcome [3],outcome [4],outcome [5],outcome [6],AC50 [5],AC50 [3]
CN1CCN(c2c(F)cc3c(=O)c(C(=O)O)cn(CCF)c3c2F)CC1,-28.9,inactive,inactive,inactive,inactive,inactive,–,–
CCN(CC)CCN,-14.9,inactive,inactive,inactive,inactive,inactive,–,–
CCOC(=O)[C@H](CCc1ccccc1)N[C@@H](C)C(=O)N(CC(=O)O)C1Cc2ccccc2C1,28.2,inactive,–,inactive,–,inactive,20 µM (active),20 µM (active)
O=C(Nc1ccc(C(=O)O)c(O)c1)c1ccccc1,-10.4,inactive,inactive,inactive,inactive,inactive,–,–
Nc1ccc(C(=O)NCC(=O)O)cc1,34,inactive,inactive,inactive,inactive,inactive,–,–
C[C@]12CC[C@@H]3c4ccc(O)cc4CC[C@H]3[C@@H]1CC[C@@H]2OC(=O)CCC1CCCC1,23.9,inactive,inactive,inactive,inactive,inactive,–,–
NCCNC(=O)c1ccc(Cl)cn1,-25.1,inactive,inactive,inactive,inactive,inactive,–,–
CC(=O)CCC(=O)O,10.9,inactive,inactive,inactive,inactive,inactive,–,–
CCOC(=O)C(C#N)=C(c1ccccc1)c1ccccc1,19.4,inactive,inactive,inactive,inactive,inactive,–,–
C=C(C)C(=O)OCC(O)CO (configuration not stated),-24.2,inactive,inactive,inactive,inactive,inactive,–,–
C[N+]1(CC2COC(c3ccccc3)(C3CCCCC3)O2)CCCCC1 (configuration not stated),48.1,inactive,inactive,inactive,inactive,inactive,–,–
O=C(O)[C@H](O)[C@@H](O)[C@H](O[C@@H]1O[C@H](CO)[C@H](O)[C@H](O)[C@H]1O)[C@H](O)CO,24.3,inactive,inactive,inactive,inactive,inactive,–,–
O=c1[nH]c(=O)c2ccccc2o1,15,inactive,inactive,inactive,inactive,inactive,–,–
CC1CC(OC(=O)C(O)c2ccccc2)CC(C)(C)N1C (configuration not stated),9.62,inactive,inactive,inactive,inactive,inactive,–,–
N[C@@H](Cc1cc(I)c(O)c(I)c1)C(=O)O,29.5,inactive,inactive,inactive,inactive,inactive,–,–
O=C(O)Cn1c(C(=O)Nc2nc(-c3ccccc3Cl)cs2)cc2ccccc21,-23.1,inactive,inactive,inactive,inactive,inactive,–,–
Cc1cccc(C)c1NC(=O)CN1CCCC1,18.6,inactive,inactive,inactive,inactive,inactive,–,–
NNc1nnc(NN)c2ccccc12,-13,inactive,inactive,inactive,inactive,inactive,–,–
CN(C(=O)c1c(O)c2ccccc2n(C)c1=O)c1ccccc1,-16,inactive,inactive,inactive,inactive,inactive,–,–

Compound,efficacy [1] [%],outcome [2],outcome [3],outcome [4],outcome [5],outcome [6],AC50 [5],AC50 [3]
O=C(Oc1cccc2cccnc12)c1ccccc1,-27.7,inactive,inactive,inactive,inactive,inactive,–,–
c1ccc([C@H]2CN3CCSC3=N2)cc1,-38.1,inactive,inactive,inactive,inactive,inactive,–,–
Cc1ccc(O)c(-n2nc3ccccc3n2)c1,21,inactive,inactive,inactive,inactive,inactive,–,–
CC(C)=CCNc1ncnc2c1ncn2[C@@H]1O[C@H](CO)[C@@H](O)[C@H]1O,38.7,inactive,inactive,inactive,inactive,inactive,–,–
COC(=O)c1cc(S(N)(=O)=O)ccc1OC,-31.2,inactive,inactive,inactive,inactive,inactive,–,–
CC(C)Cn1cnc2c1c(=O)n(C)c(=O)n2C,-27.1,inactive,inactive,inactive,inactive,inactive,–,–
CC(=O)Nc1ccc(S(=O)(=O)Nc2ccc([N+](=O)[O-])cc2)cc1,-17.6,inactive,inactive,inactive,inactive,inactive,–,–
O=C1C(CCS(=O)c2ccccc2)C(=O)N(c2ccccc2)N1c1ccccc1 (configuration not stated),28.5,inactive,inactive,inactive,inactive,inactive,–,–
CC(=O)Nc1ccc(OCCOCCOc2ccc(NC(C)=O)cc2)cc1,20.2,inactive,inactive,inactive,inactive,inactive,–,–
C[C@@H](O)[C@H]1C(=O)N2C(C(=O)O)=C([C@H]3CCCO3)S[C@H]12,-19.1,inactive,inactive,inactive,inactive,inactive,–,–
C=Cc1c(C)c2cc3[nH]c(cc4nc(cc5nc(cc1[nH]2)C(C)=C5CCC(=O)O)C(CCC(=O)O)=C4C)c(C)c3C=C,15.1,inactive,inactive,inactive,inactive,inactive,–,–
Cc1c(Cn2ccnc2)c2ccccc2n1CCC(=O)O,14,inactive,inactive,inactive,inactive,inactive,–,–
CC(=O)O[C@H]1CC[C@@]2(C)C(=CC[C@@H]3[C@@H]2CC[C@]2(C)C(C(C)=O)=CC[C@@H]32)C1,-13.1,inactive,inactive,inactive,inactive,inactive,–,–
Nc1nc2ncc(CNc3ccc(C(=O)N[C@@H](CCC(=O)O)C(=O)O)cc3)nc2c(=O)[nH]1,12.4,inactive,inactive,inactive,inactive,inactive,–,–
Cc1c(F)cc2c(=O)c(C(=O)O)cn3c2c1CCC3C (configuration not stated),17.9,inactive,inactive,inactive,inactive,inactive,–,–
O=C1Nc2ccccc2C1(c1ccc(O)cc1)c1ccc(O)cc1,-14,inactive,inactive,inactive,inactive,inactive,–,–
C[C@@H](O)[C@H](N)C(=O)O,-9.88,inactive,inactive,inactive,inactive,inactive,–,–
Nc1ccc(S(=O)(=O)Nc2cnc3ccccc3n2)cc1,-10.5,inactive,inactive,inactive,inactive,inactive,–,–
Cc1nnc(C(=O)NC(C)(C)c2nc(C(=O)NCc3ccc(F)cc3)c(O)c(=O)n2C)o1,-16.5,inactive,inactive,inactive,inactive,inactive,–,–
